# The campaign covered roughly 16,000 compounds. About 2,600 (16%) were called active. About 20% were inconclusive and are not listed. Calls follow the shape of the dose curve; as a rule, active = well fitted curve in the direction sought with a large enough effect; inconclusive = small, poorly fitted or top-dose-only effect, or effect the other way; inactive = no such curve, though single readings can be large or run the other way. Not all results are given here.
# Target: Cytochrome P450 2D6 (Homo sapiens) (UniProt P10635)
# Test: Cytochrome panel assay with activity outcomes
# Settings: recombinant CYP, pro-luciferin dealkylation, luminescence, p450-cyp2d6; series mostly up to 57.1 µM
# % is scaled to controls: 0 for no effect and ±100 for the full control effect.
# Cytochrome P450 2D6 (Homo sapiens), sequence (P10635 whole entry, looked up): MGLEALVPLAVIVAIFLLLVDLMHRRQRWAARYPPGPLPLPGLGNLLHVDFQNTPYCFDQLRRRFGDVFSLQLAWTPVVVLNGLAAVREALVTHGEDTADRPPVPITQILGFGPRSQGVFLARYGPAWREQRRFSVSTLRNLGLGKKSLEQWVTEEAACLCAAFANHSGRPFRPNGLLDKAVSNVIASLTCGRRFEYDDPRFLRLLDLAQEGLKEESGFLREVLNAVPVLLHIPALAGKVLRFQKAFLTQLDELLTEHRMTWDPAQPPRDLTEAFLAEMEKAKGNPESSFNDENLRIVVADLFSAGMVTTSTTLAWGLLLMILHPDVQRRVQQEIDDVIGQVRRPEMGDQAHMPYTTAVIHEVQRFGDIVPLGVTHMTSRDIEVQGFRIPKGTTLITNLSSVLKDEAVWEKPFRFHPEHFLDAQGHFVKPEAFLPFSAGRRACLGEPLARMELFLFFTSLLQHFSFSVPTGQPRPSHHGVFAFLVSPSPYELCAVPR
SMILES,AC50,"activity, negative = inhibition"
Cc1cc(NC(=O)C2C3C(=O)N(Cc4ccc(Cl)cc4)C(C(=O)NC(C)(C)C)C34C=CC2(C)O4)no1 (centres undefined),inactive,–
C[C@@H]1CCCC(CC(=O)O)(CC(=O)O)C1,–,0.077% [at 11.4 µM] (inactive)
O=C(O)c1ccccc1N[C@H](c1ccccc1)c1ccc2cccnc2c1O,–,-6.89% [at 11.4 µM] (inactive)
Cn1c(=O)n(CC#N)c2ccccc21,inactive,–
O=C(O)[C@@H]1[C@@H](C(=O)Nc2ccccc2)[C@@H]2C=C[C@@H]1O2,–,2.5% [at 11.4 µM] (inactive)
COC(=O)CN1C(=O)S/C(=C/c2ccc(N3CCCCC3)o2)C1=O,inactive,–
O=C(c1cnccn1)N1CCC[C@@]2(CCN(c3ccccn3)C2)C1,inactive,–
CC(=O)Nc1ccc(S(=O)(=O)N2CCN(c3nc(NC4CCCC4)c4ccccc4n3)CC2)cc1,12.6 µM (active),–
CCOc1nc(NCCc2ccc(OC)c(OC)c2)nc(NC(C)(C)CO)n1,inactive,–
CCCCCCN1Cc2ccccc2C1,3.55 µM (active),–
c1ccc(CNc2ncnc3ccc(-c4cccnc4)cc23)cc1,10 µM (active),–
Cc1ccc(NC(=O)c2sc3nc[nH]c(=O)c3c2C)c(C)c1,inactive,–
Cc1nc2ncnn2c(C)c1CCC(=O)NC(C)c1ccc2c(c1)OCCO2 (centres undefined),inactive,–
Cc1noc(NS(=O)(=O)c2cccc3c(N(C)C)cccc23)c1C,inactive,–
CCOC(=O)C1=C(c2ccccc2)N=c2s/c(=C\c3cccc(O)c3)c(=O)n2C1c1cccs1 (centres undefined),3.16 µM (active),–
NC(=O)C[C@H](NC(=O)Cc1ccc(O)cc1O)C(=O)O,inactive,–
CC(C)CN(CC(C)C)S(=O)(=O)N1CCC(C(=O)NCc2ccc(F)cc2)CC1,inactive,–
CC1=C(C(=O)NCCN2CCN(C)CC2)C2(CCC(C)CC2)OC1=O (centres undefined),inactive,–
O=C1CC(N(O)C2CC(=O)N(Cc3ccccc3)C2=O)C(=O)N1Cc1ccccc1 (centres undefined),inactive,–
CCCC[C@H](CC)CN1CN(C[C@@H](CC)CCCC)CC(C)(N)C1,1.26 µM (active),–
O=C(O)c1ccccc1C(=O)Nc1ccc(S(=O)(=O)Nc2nccs2)cc1,–,6.16% [at 25.6 µM] (inactive)
O=C(NC[C@@H](O)CO)c1c(I)c(C(=O)NC[C@@H](O)CO)c(I)c(N(CCO)C(=O)CO)c1I,–,6.36% [at 25.6 µM] (inactive)

SMILES,AC50,"activity, negative = inhibition"
COc1cccc([C@@H]2Oc3ccc(OC)cc3/C(=N/O[C@@H](C)c3cn([C@H]4COC[C@H]4O)nn3)[C@@H]2O)c1,–,-18.2% [at 11.4 µM] (inactive)
CC(NC(=O)Cn1cnc([N+](=O)[O-])n1)c1ccccc1 (centres undefined),inactive,–
COc1ccc(OC)c(S(=O)(=O)N2CCC(C(=O)Nc3ccc(C)c(C)c3)CC2)c1,inactive,–
O=C(c1ccccc1)c1ccc(OCCn2cnc3ccccc3c2=O)cc1,inactive,–
CC(C)CCn1c(Oc2ccccc2Cl)nc2c1c(=O)n(C)c(=O)n2C,inactive,–
COc1nc(/C(N)=N/O)nc(N2CCCCC2)n1,inactive,–
C/C(CCN1CCCc2nc(C)c(C)cc21)=N\O[C@@H](C)CN1CCCCc2nc(C)c(C)cc21,–,-11.7% [at 11.4 µM] (inactive)
CC[C@@H]1OC(=O)[C@H](C)[C@H](O[C@@H]2C[C@](C)(OC)[C@H](O)[C@H](C)O2)[C@H](C)[C@H](O[C@@H]2O[C@@H](C)C[C@@H](N(C)C)[C@@H]2O)[C@](C)(O)C[C@H](C)C(=NOCOCCOC)[C@H](C)[C@H](O)[C@]1(C)O,–,-0.0352% [at 25.6 µM] (inactive)
CCOc1c2ccc(C(=O)NCc3ccccc3OC)cc2nn1CC,inactive,–
CN(Cc1ccco1)c1cc(-c2cccnc2)ncn1,inactive,–
O=C(Nc1ccccc1)N1CCCC2(CCNCC2)C1,inactive,–
Cc1ccc(-c2csc3ncnc(NCCN4CCOCC4)c23)cc1,2.82 µM (active),–
O=c1c[n+](CCCC[n+]2cc(=O)o[nH]2)[nH]o1,–,-2.36% [at 11.4 µM] (inactive)
CC1CCN(S(=O)(=O)c2ccc3c(c2)C(=NO)c2cc(S(=O)(=O)N4CCC(C)CC4)ccc2-3)CC1,inactive,–
CC(C)[C@H](NC(=O)OC(C)(C)C)[C@@H](O)CC(=O)OC(C)(C)C,3.16 µM (active),–
CC(=O)Nc1ccc(Nc2ncc([N+](=O)[O-])c(Nc3ccc(NC(C)=O)cc3)n2)cc1,inactive,–
CCOc1c2ccc(C(=O)NCc3ccco3)cc2nn1CC,inactive,–
O=c1c(CCc2ccccc2)nc2cncnc2n1Cc1ccccc1Cl,inactive,–
CCN1C(=O)[C@H]2[C@H]3[C@H](O)[C@H](O)C/C(=N/OCC(C)C)[C@H]3CC[C@@H]2C1=O,–,-6.52% [at 11.4 µM] (inactive)
O=C(O)[C@H]1CCCNC1,inactive,–
C[C@@H]1NC(=O)C/C=C\[C@@H](C)[C@@H]2C=C[C@H](O)[C@@H](COC(=O)[C@H](C)NC(=O)C/C=C\[C@@H](C)[C@@H]3C=C[C@H](O)[C@@H](COC1=O)O3)O2,–,9.45% [at 11.4 µM] (inactive)
c1ccc2c(c1)oc1c(NCCCn3ccnc3)ncnc12,1.26 µM (active),–

# From PubChem BioAssay AID1851 (National Center for Advancing Translational Sciences (NCATS), 2009)
